Most compounds without a hit are left out; they make up all but 1.8% or so of the library.
LYPLA2 inh = blocks human lysophospholipase 2, a PME1 counter-screen | O95372 | actives 0.38% (n = 320,000) | recombinant LYPLA2, FP-Rh probe fluorescence polarization | inhibition, % at 5.9 µM;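 active means inhibition above the screen-wide mean plus 3 SD, limit set per campaign, cut at about 26% in these data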;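 further: 0% = LYPLA2 with DMSO and 100% = wells lacking LYPLA2 enzyme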
LYPLA1 inh = blocks human lysophospholipase 1, a PME1 counter-screen; inhibition, % at 5.9 µM; O75608; recombinant LYPLA1, FP-Rh probe fluorescence polarization; AID 2174; actives 0.16% (n = 320,000);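 active means inhibition above the mean of all tested compounds plus 3 SD, set per campaign, cut at about 14% in these data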;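 further: inhibitors block serine hydrolase probe labeling of LYPLA1 so polarization falls; 0% = enzyme with DMSO and 100% = wells lacking LYPLA1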
Target sequence (O75608 whole entry, looked up): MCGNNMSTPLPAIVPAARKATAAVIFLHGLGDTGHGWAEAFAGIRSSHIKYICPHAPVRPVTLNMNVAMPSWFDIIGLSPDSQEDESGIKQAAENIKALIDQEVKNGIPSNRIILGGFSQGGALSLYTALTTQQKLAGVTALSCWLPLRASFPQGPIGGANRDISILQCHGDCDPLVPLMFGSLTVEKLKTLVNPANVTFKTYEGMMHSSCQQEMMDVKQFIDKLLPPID
PME-1 inh = blocks human protein phosphatase methylesterase 1; actives 0.53% (n = 320,000); recombinant PME-1, FP-Rh probe fluorescence polarization; AID 2130; inhibition, % at 5.9 µM;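 active means inhibition above the campaign mean of all compounds plus 3 SD, cut at about 26% in these data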;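 further: competitive labeling of PME-1 active site by serine hydrolase directed probe; 0% = PME-1 with DMSO and 100% = wells lacking PME-1 enzyme; inhibitors block probe labeling so polarization falls and inhibition rises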
Target sequence (Q9Y570 whole entry, looked up): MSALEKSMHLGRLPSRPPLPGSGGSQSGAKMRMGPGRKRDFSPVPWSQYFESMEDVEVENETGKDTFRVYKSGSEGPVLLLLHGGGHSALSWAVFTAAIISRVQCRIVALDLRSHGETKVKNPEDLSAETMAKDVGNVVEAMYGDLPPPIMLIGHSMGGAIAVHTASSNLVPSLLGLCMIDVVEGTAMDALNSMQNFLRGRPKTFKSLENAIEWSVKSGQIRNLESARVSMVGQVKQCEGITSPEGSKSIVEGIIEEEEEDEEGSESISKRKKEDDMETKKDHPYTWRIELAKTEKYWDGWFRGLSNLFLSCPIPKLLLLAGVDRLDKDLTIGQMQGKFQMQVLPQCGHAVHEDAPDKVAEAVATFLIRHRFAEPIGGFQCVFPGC
GSTO1 inh = GSTO1 inhibition, counter-screen for RBBP9 inhibitors; P78417; recombinant GSTO1, activity-based probe fluorescence polarization; inhibition, % at 5.96 µM; actives 1.1% (n = 300,000); AID 1974;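 active means inhibition above the campaign mean inhibition plus 3 SD, cut at about 35% in these data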;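 further: 0% = GSTO1-1 with DMSO and 100% = wells lacking GSTO1-1 enzyme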
Fam108B counter = Fam108B inhibition, counter-screen for RBBP9 inhibitors; recombinant Fam108B, FP-Rh probe fluorescence polarization; inhibition, % at 9.51 µM; actives 0.33% (n = 300,000);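 active means inhibition above the screen mean inhibition plus 3 SD, computed separately per campaign, cut at about 18% in these data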;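 further: inhibitors lower polarization as less probe binds the enzyme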
PAD4 inh = blocks human protein arginine deiminase 4; recombinant PAD4, RCA probe fluorescence polarization; Q9UM07; AID 485272; actives 0.41% (n = 330,000); inhibition, % at 6.36 µM;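 active means percent inhibition above a cutoff equal to the mean of all tested compounds plus 3 SD, cut at about 15% in these data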;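 further: 0% = PAD4 with RCA probe and DMSO and 100% = probe without PAD4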
PAD4 FP conf = confirmation of human PAD4 inhibitors. shares compounds with PAD4 inh. recombinant PAD4, RCA probe fluorescence polarization. inhibition, % at 6.36 µM. actives 28% (n = 1,200);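 active means mean inhibition across replicates above the hit cutoff set by the earlier primary screen, cut at about 15% in these data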;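 further: inhibitors block active-site labeling by the probe so polarization falls; 0% = PAD4 with probe and DMSO and 100% = probe without PAD4 enzyme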
The depositor's hits bear a star; . = no result given.

SMILES	LYPLA2 inh	LYPLA1 inh	PME-1 inh	GSTO1 inh	Fam108B counter	PAD4 inh	PAD4 FP conf
O=C(Nc1nc2cc3c(cc2s1)OCCO3)c1cccs1	8	7	-52	-12	-9	-3	.
C(=Nc1ccc(Nc2ccccc2)cc1)c1ccc2ccccc2c1	7	1	1	34	2	24*	3
CCCC(=O)N(c1ccc2oc(=O)sc2c1)S(=O)(=O)c1ccccc1	7	-1	0	4	2	22*	6
Cc1cc2cc(CNC(=O)c3ccc(S(=O)(=O)N4CCCC4)cc3)ccc2n1C	-1	0	1	5	-1	15	.
O=C(Nc1ccc(-c2csc(Nc3ccccc3)n2)cc1)c1ccccc1	-3	-6	7	1	5	3	.
CCOc1ccc(NC(=O)CSc2nncc(=O)n2N)cc1	-4	0	-1	18	-3	15*	7
COCCn1c(N)c(N(Cc2ccccc2)C(=O)C2=COCCO2)c(=O)[nH]c1=O	-4	-2	1	-6	3	-7	.
CCC(C)(C(=O)NC1CCCCC1)N(C(=O)CC1NC(=O)NC1=O)c1c(C)n(C)n(-c2ccccc2)c1=O (centres undefined)	9	0	-2	-4	-4	0	.
C=CCc1cc(Cl)ccc1OCCCn1ccnc1	0	-2	2	-2	0	-2	.
CC(=O)C1=C(O)C(=O)N(CC(=O)O)C1c1ccccc1Cl (centres undefined)	-3	1	0	1	0	20*	4
CN1C(=O)c2cccc(NCCCN3C(=O)c4ccccc4C3=O)c2C1=O	4	5	1	4	-3	-3	.
Cc1cc2cc(CNC(=O)C(C)Oc3ccccc3)ccc2n1C (centres undefined)	7	11	14	11	9	29*	4
O=C(NC1=C(Nc2ccc(F)cc2)C(=O)c2ccccc2C1=O)c1ccc(Cl)cc1	1	-2	3	22	11	-8	.
O=C(NCc1n[nH]c(=S)n1-c1cccc(Cl)c1)c1ccc(S(=O)(=O)N2CCCC2)cc1	4	1	0	4	0	-1	.
Cc1ccc(CNC(=O)c2ccc(N3CCC4(CC3)CC(c3ccccc3)=NO4)c([N+](=O)[O-])c2)cc1	7	2	-7	-10	-5	-4	.
Cc1cccc(NC(=O)c2cccc(S(=O)(=O)N3CCc4ccccc4C3)c2)n1	-7	-2	-9	4	-4	-3	.
CC(=O)Nc1ccc(Nc2nc(Cl)nc(Nc3ccc(NC(C)=O)cc3)n2)cc1	-6	-3	5	5	2	19*	1
COc1ccc(/C=C/C(=O)OCC(=O)NC2CCCC2)cc1OC	.	.	.	.	.	-1	.
COc1ccc([C@@H](OC)[C@@]2(Cc3ccc(O)cc3)N=C(N)N(C)C2=O)cc1	2	0	3	.	.	-2	.
O=c1cc(CN2CCN(C/C=C/c3ccccc3)CC2)c2cc(O)c(-c3ccccc3)cc2o1	3	-2	3	3	8	-3	.
CC1Cc2cc(S(=O)(=O)N3CCC(C(=O)N4CCCCC4)CC3)ccc2N1C(=O)C1CC1 (centres undefined)	5	11	3	4	4	-4	.
CC(=O)C1=C(c2ccccc2)N(C(C)=O)n2c(C)nnc2S1	-4	-1	0	6	1	68*	59*
O=C(CCc1nc2ccccc2c(=O)[nH]1)Nc1cccc(S(=O)(=O)N2CCCCC2)c1	3	2	23	3	-4	-3	.
CCOC(=O)N1CC=C2C(C#N)=C(N)C(C#N)(C#N)[C@H](c3ccc(OCC)c(OCC)c3)[C@H]2C1	0	0	18	2	5	0	.
CCOC(=O)c1c(C)[nH]c(C(=O)N(C)CC(=O)Nc2ccc(OC)cc2)c1C	-2	0	-1	.	.	-3	.
SMILES	LYPLA2 inh	LYPLA1 inh	PME-1 inh	GSTO1 inh	Fam108B counter	PAD4 inh	PAD4 FP conf
O=C1c2ccc3c4c(ccc(c24)C(=O)N1c1cccc(O)c1)C(=O)N(c1cccc(O)c1)C3=O	-2	-5	2	34	13	18*	38*
COc1ccc(N(CC(=O)NCCSCc2ccccc2Cl)S(C)(=O)=O)cc1Cl	0	-1	-3	-1	-3	3	.
CN1CCN(Cc2coc3c(Cl)cc(Cl)cc3c2=O)CC1	4	0	1	-5	4	-4	.
CC1=NN(c2ccc(Cl)cc2)C(=O)C1C(c1ccccc1O)c1c(C)[nH]n(-c2ccc(Cl)cc2)c1=O (centres undefined)	21	7	12	72*	17	67*	-8
CCC(=O)Nc1ccc(C(=O)CN2C(=O)NC3(CCCCCC3)C2=O)cc1	1	-6	-4	.	.	30*	-3
CSc1ncccc1C(=O)OCC(=O)N(C)c1c(N)n(Cc2ccccc2)c(=O)[nH]c1=O	-1	-4	3	-5	1	2	.
CCN(CC)S(=O)(=O)c1ccc2c(c1)c(=O)c(C(=O)N1CCN(c3ccccn3)CC1)cn2C	-10	-4	3	-1	-2	20*	-4
Cc1[nH]c2ccccc2c1/C=N/Nc1nncn1N	1	0	4	23	-2	35*	7
CC1(c2ccc([N+](=O)[O-])cc2)Nc2ccccc2S1 (centres undefined)	-4	-2	4	5	4	17*	2
COc1ncnc2c1NC1=C(S2)C(=NCCC(=O)O)CC(C)(C)C1	7	10	4	3	0	20*	24*
CC(=O)C1=C(c2ccccc2)NC(=S)NC1c1cc(Cl)c(OC(C)C)c(Cl)c1 (centres undefined)	-11	-11	-10	-10	-11	-6	.
CCN(CC)C(=O)CSc1nnc(-c2ccccc2)c(-c2ccccc2)n1	-3	-2	3	-1	9	15*	7
COC(CN(C)C(=O)c1cn(C)c2ccc(S(=O)(=O)N(C)C3CCCCC3)cc2c1=O)OC	4	1	-3	4	7	2	.
COC(=O)c1ccc(C(=O)OC)c(NC(=O)CSc2n[nH]c(N)n2)c1	.	.	.	.	.	0	.
COC(=O)N/N=C1/C/C(=N\NC(=O)OC)c2ccccc21	-4	-2	2	17	0	21*	2
Cc1cccc(N2C(=O)c3cccc4c(N)ccc(c34)C2=O)c1	18	12	14	9	13	27*	22*
COc1ccc(C)cc1N(C(=O)c1ccccc1F)c1nc2ccccc2s1	-3	-6	0	5	-5	29*	29*

Screens as filed in PubChem.
